Measurements reported in PubChem BioAssay AID504329 (Southern Research Specialized Biocontainment Screening …, 2011).
Out of some 340,000 compounds screened, about 1,000 (0.29%) were called active. These entries were drawn from the full list. Potency and affinity values are given separately. Values without a mark were called inactive. Cut-off read from the data, not from the text of the source: inconclusive = inhibition above about 27% without an active follow-up result; inactive = below that.

assay: NS1A inhibition, H1N1 influenza, cell based functional assay (AID 504329); conditions: percent inhibition, at 12.5 µM, hits give high values

| SMILES | inhibition |
| --- | --- |
| O=c1[nH]c(=S)[nH]cc1Oc1ccccc1 | -0.47% |
| CC(=O)N1c2ccc(S(=O)(=O)N3CCCC(C(=O)Nc4ccc(F)cc4)C3)cc2CC1C (stereo not given) | 1.22% |
| CC1CCN(C2CCN(S(=O)(=O)c3ccc(F)cc3)CC2)CC1 | -14.4% |
| Cc1nn2c(=S)[nH]nc2[nH]c1=O | 5.07% |
| COc1ccccc1OCC(=O)Nn1c(=S)[nH]c2ncccc2c1=O | -1.5% |
| CNCC(=O)Nc1c(C)n[nH]c1C | -3.79% |
| Cc1n[nH]c(=S)n(/N=C/c2cccs2)c1=O | -10.9% |
| COc1cc(C)ccc1OCC(=O)NC1CCCCCC1 | -0.58% |
| CCC(C)NC(=O)COCc1cc(-c2ccc3c(c2)OCO3)on1 (stereo not given) | -7.2% |
| COc1ccc(-c2sc3cc4c(cc3c2-c2ccc3c(c2)OCCO3)OCO4)cc1 | -11.4% |
| ClCC1CSC(=NC23CC4CC(CC(C4)C2)C3)O1 (stereo not given) | -6.27% |
| N#CC(C#N)=c1ccc2c(c1)N1C(c3ccccc3)=CC(c3ccccc3)C3CCCCC31N=2 (stereo not given) | -4.24% |
| C1=CC2=NC34CCCCC3CC3=C(CCCC3)N4C2=CC1=NC1CCCCC1 (stereo not given) | 4.56% |
| C=CCN(c1ccccc1)S(=O)(=O)c1cccc(C(=O)NCC(c2ccc(OC)cc2)N2CCCCC2)c1 (stereo not given) | 3.3% |
| COc1cc(C=NNc2ccc(S(=O)(=O)Nc3ccccc3C(=O)O)cc2[N+](=O)[O-])ccc1O | 14.4% |
| COc1ccccc1NS(=O)(=O)c1ccc(N/N=C/c2c(C)nn(-c3ccccc3)c2N2CCCC2)c([N+](=O)[O-])c1 | 8.44% |
| CSc1ccc(C=NNc2ccc(S(=O)(=O)Nc3ccccc3C(=O)O)cc2[N+](=O)[O-])cc1 | 3.57% |
| Cc1ccc(NC(=S)NNc2ccc([N+](=O)[O-])cc2S(=O)(=O)Nc2ccccc2C(=O)O)cc1C | 26.1% |
| COc1ccc(C=NNc2ccc(S(=O)(=O)Nc3ccccc3C(=O)O)cc2[N+](=O)[O-])c(OC)c1 | 20.4% |
| CC(=O)Nc1ccc(C=NNc2ccc(S(=O)(=O)Nc3ccccc3C(=O)O)cc2[N+](=O)[O-])cc1 | 15.1% |
| COC(=O)Nc1ccc(S(=O)(=O)N2CCC(C(=O)N3CCCCC3C)CC2)cc1 (stereo not given) | -11.1% |
| COc1ccccc1NS(=O)(=O)c1cc(C(=O)NCC(C)(C)N2CCOCC2)ccc1C | -2.2% |
| CCOc1ccc(CN(CC)C(=O)Cc2c[nH]c3ccccc23)cc1OC | -0.83% |
| O=C(O)[C@H](Cc1ccccc1)N1C(=O)c2ccncc2C1=O | -6.13% |

| SMILES | inhibition |
| --- | --- |
| CC(=O)c1c(C)[nH]c(C(=O)OCC(=O)NCc2ccc3c(c2)OCO3)c1C | -0.39% |
| O=C(O)CNC(=O)CC1S/C(=N/N=C2/NC(=O)CS2)NC1=O (stereo not given) | 16.4% |
| NC(=O)NC(=O)CC1S/C(=N/N=C2/NC(=O)CS2)NC1=O (stereo not given) | 5.04% |
| CCN=C1SC(CC(=O)NC(N)=O)C(=O)N1CC (stereo not given) | 0.98% |
| NC1=NC(=O)C(CC(=O)NCc2ccccc2)S1 (stereo not given) | 2.63% |
| CCN(CC)CCOc1ccccc1C(C)=O | -6.91% |
| COc1ccc(CNC(=O)C(C)Sc2ccc(S(=O)(=O)N3CCOCC3)cn2)cc1 (stereo not given) | -8.84% |
| CN(C)C(=O)C(OC(=O)c1ccc2c(c1)CCCC2)c1ccccc1 (stereo not given) | -4.12% |
| Nc1cc([N+](=O)[O-])ccc1OCc1ccccc1 | -17.4% |
| CC(=O)Nc1ccc(OCc2ccccc2)cc1[N+](=O)[O-] | -2.5% |
| S=C(Nc1ccc(Cl)cc1)Nc1ccc2c(c1)OCCO2 | -3.12% |
| COc1ccc(OC)c(S(=O)(=O)Nc2c(C)cccc2C)c1 | -4.66% |
| CC(=O)N(Cc1ccc(F)cc1)c1cccc(C)c1C | 5.28% |
| CCCNC1=C(N(C(C)=O)c2cccc(F)c2)C(=O)c2ccccc2C1=O | -1.3% |
| O=C1C(Cl)=C(NCCc2ccccc2)C(=O)c2ccccc21 | 28.7% |
| CN(CC(=O)NCCc1ccc(F)cc1)Cc1ccccc1 | 0.42% |
| O=C1C=C(Nc2ccc(Cl)cc2)CC(c2ccccc2)C1 (stereo not given) | 1.69% |
| CC(C)CCN1C(Nc2ccccc2)=NC[C@@H]1Cc1ccccc1 | -9.63% |
| COC(=O)c1cc2ccccn2c2c(C(=O)OC)c(C(=O)OC)cc1-2 | 16.8% |
| COC(=O)c1cc2c(-c3ccccc3)c(C)c3ccccn3c-2c1C(=O)OC | 26.4% |
| CC(=O)NC1c2ccccc2C(=O)N1Cc1ccccc1 (stereo not given) | -3.85% |
| O=[N+]([O-])c1cccc(/C=N/Nc2nc(NCc3ccccc3)nc(N3CCOCC3)n2)c1 | 0.07% |
| O=[N+]([O-])c1ccc(/C=N/Nc2nc(NCc3ccccc3)nc(N3CCOCC3)n2)cc1 | -9.38% |
| COc1ccc(NC(=O)[C@H](CCS(C)(=O)=O)N2Cc3ccccc3C2=O)c(OC)c1 | 28.3% |

| SMILES | inhibition |
| --- | --- |
| C[C@H](OC(=O)c1[nH]cnc1C(=O)N1CCN(C(=O)OC(C)(C)C)CC1)c1ccccc1 | -7.71% |
| CC1=NN(c2ccc(Cl)c(C(=O)O)c2)C(=O)/C1=C\c1ccc(-c2ccc(C(=O)O)cc2)o1 | 19.4% |
| CC1=NN(c2ccc(C(=O)O)cc2)C(=O)/C1=C/c1ccc(-c2ccccc2F)o1 | 23.6% |
| CC(=O)Nc1ccc(S(=O)(=O)N2CCC3(CC2)OCCO3)cc1 | 4.94% |
| COC(=O)c1ccc2c(c1)C(=O)/C(=C/c1ccc(O)cc1)O2 | -8.68% |
| COC(=O)c1ccc2nc(C)c(C)nc2c1 | -1.98% |
| COC(=O)c1ccc(O)cc1 | -1.72% |
| COC(=O)c1ccc2c(c1)C(C)(C)C(/C=C/c1ccc(OC)c(OC)c1OC)=[N+]2C | 4.08% |
| CNC(=O)c1c(C)noc1C | -6.29% |
| Clc1ccc(SCc2cc(N3CCOCC3)nc(-c3ccccn3)n2)cc1 | -0.35% |
| Clc1ccc(SCc2cc(Cl)nc(-c3ccccc3)n2)cc1 | 3.7% |
| COc1ccccc1N/C=C(\C#N)c1nc2ccccc2[nH]1 | 10.7% |
| Cc1cc(=O)[nH]c(N=N/C(=N/Nc2ccc(O)cc2)c2ccccc2)n1 | 13.6% |
| O=C(/C(=N\Nc1ccc(Br)cc1)Sc1nnnn1-c1ccccc1)c1ccccc1 | 4.24% |
| C/C(=N\Nc1ccc(C(=O)O)cc1)c1ccc(Br)cc1 | -17.3% |
| COc1ccc(N/N=C(/N=Nc2nc(C)cc(=O)[nH]2)c2ccccc2)cc1 | 26.3% |
| COc1ccc(S(=O)(=O)N2CCOC2CNC(=O)C(=O)NCCc2ccccc2)cc1OC (stereo not given) | 2.48% |
| Cc1ccc(C)n1-n1cnc2sc3c(c2c1=O)CCC3 | 0.86% |
| COc1ccccc1C(CNC(=O)c1ccc(S(=O)(=O)N2CCCCC2)cc1)N(C)C (stereo not given) | -6.72% |
| O=C(O)C(Cc1ccccc1)N=C(NS(=O)(=O)c1ccccc1)c1ccccc1 (stereo not given) | -1.07% |
| Cc1ccc(NCc2ccc(O)c3ncccc23)cc1C | -2.65% |
| Cc1ccc(C)c(S(=O)(=O)N2CCN(Cc3ccc(O)c4ncccc34)CC2)c1 | -17.5% |
| CCOC(=O)C1CCN(Cc2ccc(OC)c(C)c2OC)CC1 | 0.38% |
| CCOC(=O)C1CCN(Cc2c(O)ccc3ccccc23)CC1 | -4.79% |

| SMILES | inhibition |
| --- | --- |
| OC1(C#CCN2CCCC2)CCCCC1 | -3.16% |
| Cc1ccc(F)cc1NC(=O)CSc1nnc(CNC(=O)c2ccco2)n1C | -10.7% |
| N#CC(C#N)=C1NC(N)=C(C#N)C(c2ccccc2)=C1C#N | -3.59% |
| CCc1cccc(OCC(=O)N(C)CC(=O)Nc2cccc(F)c2)c1 | -9.68% |
| CCN1CCCc2cc(CN(CCN3CCOCC3)C(=O)Nc3ccc(C)c(C)c3)ccc21 | 22.9% |
| CCOc1ccc(NC(=O)N(CCN2CCOCC2)Cc2ccc3c(c2)CCCN3CC)cc1 | 16.9% |
| O=c1ccc(/C=C/c2ccccc2)nn1Cc1ccc(F)cc1 | 1.19% |
| Cn1c(C(=O)O)cc2cc(Oc3ccccc3)ccc21 | -27.7% |
| O=C1CCC(=O)N1OCCOc1ccccc1 | 6.54% |
| COc1ccc(/C=C/C(=O)OCC(=O)Nc2cccc(C(C)=O)c2)cc1 | -8.13% |
| O=[N+]([O-])c1ccc(CSc2nc3ccccc3o2)cc1 | 11.7% |
| O=[N+]([O-])c1ccc(Cl)cc1Sc1nc2ccccc2o1 | 4.69% |
| CCN(Cc1cnn(C)c1)C(=O)CC1C(=O)NCCN1Cc1cccc(OC)c1OC (stereo not given) | -0.14% |
| C[N+]1=C(/C=C/Nc2ccccc2Cl)C(C)(C)c2ccccc21 | 3.87% |
| C[N+]1=C(/C=C/Nc2ccccc2)C(C)(C)c2ccccc21 | -0.67% |
| O=c1c(-c2ccccc2)c(O)cc(-c2ccncc2)n1-c1ccc(Cl)cc1 | 1.22% |
| COc1cccc(OC)c1C(=O)Nc1sc2c(c1C(N)=O)CCN(Cc1ccccc1)C2 | 0.91% |
| O=[N+]([O-])c1ccc(C[n+]2cccc3ccccc32)cc1 | 2.93% |
| O=[N+]([O-])c1ccc(C[n+]2cccc3c4ccccc4ccc32)cc1 | -5.37% |
| O=C1C(NS(=O)(=O)c2cccs2)=C(N2CCN(c3cccc(Cl)c3)CC2)C(=O)c2ccccc21 | 19.4% |
| O=C1C(NS(=O)(=O)c2cccs2)=C(N2CCOCC2)C(=O)c2ccccc21 | 10.6% |
| O=C1C(NS(=O)(=O)c2cccs2)=C(N2CCN(Cc3ccccc3)CC2)C(=O)c2ccccc21 | 13.7% |
| CN1CCN(C2=C(NS(=O)(=O)c3cccs3)C(=O)c3ccccc3C2=O)CC1 | -3.67% |
